Source: PubChem
Rows were chosen to be rich in hits. Some 0.93% of all compounds tested hit in one or more screens of this group.
CDC25B CDK2 inh – human CDC25B-CDK2/CyclinA binding inhibition | P30305+P24941 | HTRF CDC25B-CDK2/CyclinA binding, anti-His/anti-Flag; hits give high values | z-score (concentration not given with the values) | 0.72% of 94,000 active; in the data active means z-score above about 3.2
HIV TAR-Tat – HIV-1 TAR-Tat binding disruption | z-score (concentration not given with the values) | HIV-1 TAR RNA, Tat peptide displacement FRET; hits give high values | 0.6% of 100,000 active | AID 1259389; active means z-score of 3 or more in at least 2 runs
Of the large screens only hits and unclear results are named; the others gave an inactive call.

CC1=C(c2ccccc2)S(=O)(=O)NC1=NCCCN1CCN(c2cc(C)ccc2C)CC1	CDC25B CDK2 inh 13.3
CC1(C)CC[C@]2(C(=O)O)CC[C@]3(C)C(=CC[C@@H]4[C@@]5(C)CC[C@H](O)C(C)(C)[C@@H]5CC[C@]43C)[C@@H]2C1	none (no result: CDC25B CDK2 inh)
O=C(Nc1nn2c(-c3ccco3)nnc2s1)c1ccco1	HIV TAR-Tat 22
COc1cc(O)c2c(c1)oc(=O)c1c3cc(O)c(O)cc3oc21	HIV TAR-Tat 38 (no result: CDC25B CDK2 inh)
C=CCOc1ccc(CNc2ccc3[nH]c(=O)[nH]c3c2)cc1OC	none
CCc1ccc(CN2CCc3nc(N4CCCC4)ncc3C2)cc1	none (no result: CDC25B CDK2 inh)
Cc1[nH]c2ccccc2c1SCC(=O)NNC(=O)Nc1cccc(Cl)c1	CDC25B CDK2 inh 14.3 (no result: HIV TAR-Tat)
CCOC(=O)[C@H](CCc1ccccc1)N[C@H](C)C(=O)N1[C@H](C(=O)O)C[C@@H]2CCCC[C@@H]21	none (no result: CDC25B CDK2 inh)
Cc1ccc(-n2cc3c(c(C(=O)O)c2=O)CC(C)(C)CC3=O)cc1	none
COc1ccc(N2CSC3=C(C#N)C(c4ccc(Cl)cc4)CC(=O)N3C2)cc1OC (stereo unspecified)	none
Nc1ccc2nc(SCC(=O)c3ccc(Br)cc3)sc2c1	none
Cn1c(=O)n(C/C=C/c2ccccc2)c(=O)c2c1nc1n2CCN1c1ccc(F)cc1	HIV TAR-Tat 12 (no result: CDC25B CDK2 inh)
Cc1ccc(S(=O)(=O)Nc2ccc(Cl)c3cccnc23)cc1	none
O=C(Nc1nn2c(-c3ccco3)nnc2s1)c1cccc(F)c1	none
COc1ccc(CNc2nc3c(S(=O)(=O)c4cccc(Cl)c4)nnn3c3ccsc23)cc1	none (no result: CDC25B CDK2 inh)
O=c1cc(CSc2nc3ccccc3s2)[nH]c2nc3ccccc3n12	none
N#CC1=C2N=C(N)c3ccccc3N2C2=C(C(=O)CCC2)C1c1ccc(Cl)cc1 (stereo unspecified)	none
O=C(c1ccc(N2CCCS2(=O)=O)cc1)N1CCN(c2ccc(Cl)cc2)CC1	none (no result: CDC25B CDK2 inh)
O=c1c(O)c(-c2ccc(O)cc2O)oc2cc(O)cc(O)c12	HIV TAR-Tat 24.9
CCN(C(=O)NCc1noc2ccccc12)c1cccc(Cl)c1	none (no result: CDC25B CDK2 inh)
Cc1ccccc1OCc1nc2c3c4c(sc3ncn2n1)C(C)(C)NC(C)(C)C4	none
CC(=O)N1c2ccc(S(=O)(=O)N3CCCC3C(=O)Nc3nc(C)cs3)cc2CC1C (stereo unspecified)	none (no result: CDC25B CDK2 inh)
N#CC1=C2SCN(c3ccc(Br)cc3)CN2C(=O)CC1c1ccccc1 (stereo unspecified)	CDC25B CDK2 inh 6
Cc1nnc(N2C(=O)c3oc4ccccc4c(=O)c3C2c2ccc(O)cc2)s1 (stereo unspecified)	none
O=C(CN1c2ccccc2NC2=C(C(=O)CCC2)C1c1cccs1)NC1CCCCC1 (stereo unspecified)	none (no result: CDC25B CDK2 inh)
COc1cc(CNc2ccc3[nH]c(=O)[nH]c3c2)cc(Br)c1OC	CDC25B CDK2 inh 8.7
COc1ccc(N2CSC3=C(C#N)C(c4c(F)cccc4Cl)CC(=O)N3C2)c(OC)c1 (stereo unspecified)	none
COc1cc(-c2oc3cc(O)cc(O)c3c(=O)c2O[C@@H]2O[C@H](CO)[C@@H](O)[C@H](O)[C@H]2O)ccc1O	none (no result: CDC25B CDK2 inh)
COc1cccc(C2CC(=O)N3CN(CCCc4ccccc4)CSC3=C2C#N)c1 (stereo unspecified)	CDC25B CDK2 inh 5
Cc1ccc(S(=O)(=O)Nc2cc(Cl)c(O)c3ncccc23)cc1	CDC25B CDK2 inh 14
N#CC1=C2N=C(N)c3ccccc3N2C2=C(C(=O)CCC2)C1c1c(F)cccc1Cl (stereo unspecified)	CDC25B CDK2 inh 9.3
CC(C)CCNC(=O)c1ccc2c(=O)[nH]c3c(C(=O)NC(C)C)sc(=S)n3c2c1	none (no result: CDC25B CDK2 inh)
N#CC1=C2SCN(c3ccc(Cl)cc3)CN2C(=O)CC1c1ccccc1 (stereo unspecified)	CDC25B CDK2 inh 7.3
CC1=C(c2ccccc2)S(=O)(=O)NC1=NCCCN1CCN(C2CCCCC2)CC1	none
Cc1ccc(C(C)C)c(OCC(O)CN2CCC(C)CC2)c1 (stereo unspecified)	none (no result: HIV TAR-Tat)
CN1C(=O)C(C)(C)c2cc(S(=O)(=O)N(C)CC(=O)NC3CCCC3)ccc21	none (no result: CDC25B CDK2 inh)
O=C(O)c1ccc2c3c(ccc(C(=O)O)c13)C(=O)NC2=O	none
Cn1c(=O)[nH]c(=O)c2c1nc(N1CCCC1)n2CCSc1ncccn1	none (no result: HIV TAR-Tat)
CSc1nc2c(c(Nc3cccc(O)c3)n1)CCC2	none
Cc1nc2ccc(-c3nc4ccc(N)cc4[nH]3)cc2[nH]1	CDC25B CDK2 inh 5 (no result: HIV TAR-Tat)
Cc1c2c(=O)n(-c3ccccc3)[nH]c2cc(=O)n1Cc1cccnc1	none
CCOC(=O)C(C)c1nc2ccccc2[nH]c1=O (stereo unspecified)	none (no result: HIV TAR-Tat)
COc1ccc(Br)cc1CNc1cc(C)cc(C)c1	none
Cc1c(CCOC(=O)C2C3CC4CC(C3)CC2C4)sc[n+]1CC(=O)c1ccc(Br)cc1 (stereo unspecified)	CDC25B CDK2 inh 9.1 (no result: HIV TAR-Tat)
CC(=O)N1N=C(c2cc(C)nc3ccccc23)OC1c1cccs1 (stereo unspecified)	HIV TAR-Tat 3.84 (no result: CDC25B CDK2 inh)
C=CC1=C(C(=O)O)N2C(=O)[C@@H](NC(=O)/C(=N\O)c3csc(N)n3)[C@H]2SC1 (stereo in doubt)	none (no result: CDC25B CDK2 inh)
C[C@H]1c2cccc(O)c2C(O)=C2C(=O)[C@]3(O)C(O)=C(C(N)=O)C(=O)[C@@H](N(C)C)[C@@H]3[C@@H](O)[C@@H]21	HIV TAR-Tat 23.7
COc1ccc(-c2cc(C(=O)OC(C)C)c3cc(Br)ccc3n2)cc1	CDC25B CDK2 inh 15 (no result: HIV TAR-Tat)
CCOc1ccc(C2=NS(=O)(=O)c3cc(S(=O)(=O)N4CCCCC4)ccc3N2)cc1OCC	none (no result: CDC25B CDK2 inh)
Cc1c(Cl)cccc1Nc1ccccc1C(=O)O	none (no result: CDC25B CDK2 inh)
CC(Sc1nc2c(c(=O)[nH]1)CCCC2)C(=O)Nc1ccc(F)cc1 (stereo unspecified)	none
Oc1c(Cl)cc(Cl)cc1C=Nc1cccnc1	none (no result: HIV TAR-Tat)
O=C(Nc1ccc(Br)cc1F)c1cnn2c3c(cnc12)CCCCC3	none (no result: CDC25B CDK2 inh)
CC1(C)OC(=O)C(=Cc2ccc(Cl)cc2Cl)C(=O)O1	CDC25B CDK2 inh 9.23 (no result: HIV TAR-Tat)
N#CC1=C2SCN(Cc3ccco3)CN2C(=O)CC1c1cccc(OCc2ccccc2)c1 (stereo unspecified)	CDC25B CDK2 inh 3.4
Cc1ccnc(Nc2nc(-c3ccc(O)c(O)c3)cs2)c1	HIV TAR-Tat 10
CS(=O)(=O)c1ccc(-c2ccc(NS(=O)(=O)c3ccccc3)cc2)nn1	none (no result: CDC25B CDK2 inh)
Oc1c(CN2CCN(Cc3ccc4cccnc4c3O)CC2)ccc2cccnc12	HIV TAR-Tat 9.4
Cc1ccc([C@H]2C(C#N)=C(N)Oc3cc(C)oc(=O)c32)o1	none (no result: HIV TAR-Tat)
Cc1cc(-c2ccccc2)c2c(n1)sc1c(O)cc(=O)[nH]c12	none
O=c1[nH]c2ccc(NCc3ccc(-c4ccccc4)o3)cc2[nH]1	none
Cn1c(=O)c2c(nc(CN(Cc3ccccc3)Cc3ccccc3)n2CC(=O)C(C)(C)C)n(C)c1=O	none
CCN(c1ccccc1)c1nc2ccc(Cl)cc2n2cnnc12	none
O=C(Nc1cccc2cccnc12)C(=O)Nc1cccc2cccnc12	none (no result: HIV TAR-Tat)
COc1ccc(C2/C(=C(\O)c3ccc(Cl)cc3)C(=O)C(=O)N2CCCN(C)C)cc1OC (stereo unspecified)	none
COc1cc(NC(=O)N2c3ccccc3NC3=C(C(=O)CCC3)C2c2cccs2)cc(OC)c1 (stereo unspecified)	none (no result: CDC25B CDK2 inh)
COc1nc(C)c([N+](=O)[O-])c(OC)n1	none (no result: HIV TAR-Tat)
Oc1cc(O)c2c(c1)O[C@H](c1ccc(O)c(O)c1)[C@H](O)C2	HIV TAR-Tat 24 (no result: CDC25B CDK2 inh)
O=C(Nc1ccc2c(c1)OCCO2)C1=NS(=O)(=O)c2ccccc2N1	none (no result: CDC25B CDK2 inh)
O=C1CC(c2ccccc2Cl)C2=C(CC(c3ccccc3Cl)CC2=O)N1 (stereo unspecified)	HIV TAR-Tat 15
C=CCN(C(=O)c1nn(C)c2c1CSc1ccccc1-2)c1ccccc1	none
COCc1cc(C)nc2sc3c(=O)n(-c4ccc(C(=O)OCC(C)C)cc4)nnc3c12	none
O=c1cc2nc(-c3ccco3)nc(SCCOc3ccccc3Cl)n2[nH]1	none (no result: CDC25B CDK2 inh)
O=C(C1CCN(c2ccc(-c3cccs3)nn2)CC1)N1CCN(c2ccccn2)CC1	none (no result: CDC25B CDK2 inh)
O=C(Nc1ccc2snnc2c1)NC1CC1	CDC25B CDK2 inh 11.1
CCCc1nn2c(=O)cc(CSc3nnc(-c4cccs4)o3)nc2s1	none
CCOC(=O)c1nc2ccccc2[nH]c1=O	CDC25B CDK2 inh 18
